Bioassay records: PubChem BioAssay, National Center for Advancing Translational Sciences (NCATS)
FMDV antiviral = antivirals against foot and mouth disease virus | FMDV antiviral cell-based qHTS | Potency, µM (top dose mostly 57.9 µM), inactives show at the highest dose activity change, negative = inhibition, hits mostly inhibitors | 1.2% of 410,000 active; calls by dose curve; tested in HEK293T cells; also: read-out not given here; potency is read from the fitted curve at half-maximal effect; nearly all actives have a fitted effect of over 45% in size
HCMV antiviral = blocks human cytomegalovirus replication; activity change, negative = inhibition, % at 57.5 µM; HFF cells, HCMV-luciferase reporter, 72 h; active compounds read low; 4.5% of 410,000 active; AID 1259415; in the data active = activity change below about -60%; inconclusive = no clear call, values can overlap the other calls; inactive = above about -39%
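Human foreskin fibroblasts infected with luciferase-reporter HCMV at MOI 1 PFU/cell, compounds at two doses. Luciferase measured 72 h post infection; normalized to buffer-only basal and Salinomycin (10uM) controls.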
Lassa entry inh = Lassa virus entry inhibition | Lassa virus pseudotype entry inhibition, cell reporter | Potency, µM (series often up to 37.9 µM), inactives show top-dose activity change, negative = inhibition, most hits filed as inhibitors | 1.2% of 300,000 active | AID 540256; calls by dose curve; tested in HEK293 cells; also: potency is read from the fitted curve at half-maximal effect; nearly all actives have a fitted effect of over 50% in size
MARV entry inh = blocks Marburg virus binding to or entry into cells | Marburg virus pseudotyped entry inhibition, cell reporter | Potency, µM (doses to about 37.8 µM), without a hit: at the highest dose activity change, negative = inhibition, hits mostly inhibitors | 1.8% of 300,000 active | AID 540276; calls by dose curve; tested in HEK293 cells; also: potency is read from the fitted curve at half-maximal effect
HCV inhibitor = blocks hepatitis C virus; Huh7.5.1 HCVcc-Cre infection, luciferase reporter, 44 h; Potency, µM (top dose mostly 41.8 µM), inactives show top-dose activity change, negative = inhibition, most hits filed as inhibitors; 3.4% of 340,000 active; AID 651820; active = well fitted inhibition curve with a large enough effect; inconclusive = small, poorly fitted or top-dose-only effect, or another doubt; inactive = no such curve, though single readings can be large or run the other way; also: potency is read from the fitted curve at half-maximal effect
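Cells (1,000/well) were plated 4 h before compound, then infected with HCVcc-Cre virus (~0.5 moi). After 44 h further culture, infection was read as luciferase luminescence following a 15 min substrate incubation at room temperature.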
An asterisk follows results filed as active; [ ] = another dose, or the depositor's remark. Shown are actives, neighbours in structure and some others; about 7.9% of the full set was active somewhere. % is scaled to controls: 0 for no effect and ±100 for the full control effect.

Screening C=CC[n+]1c(-c2ccc(OC)c(OC)c2)csc1NNC(=O)Nc1ccccc1 returned HCMV antiviral inconclusive, Lassa entry inh 10µM*, MARV entry inh inconclusive and HCV inhibitor 4µM*.
Cc1ccc(S(=O)(=O)Nc2ccccc2C(=O)OC(C)C(=O)Nc2ccc3ccccc3c2)cc1[N+](=O)[O-] (stereo unspecified) was read as FMDV antiviral 0%, HCMV antiviral inconclusive, Lassa entry inh -4%, MARV entry inh inconclusive and HCV inhibitor 7%.
`C=C1C(=O)[C@]23C[C@H]1CCC2[C@@]1(C)C(C[C@@H]3O)[C@](C)(C(=O)OC)CC[C@@H]1O` (stereo partly specified) gave FMDV antiviral 20µM* and HCMV antiviral -102*.
Screening CCOc1ccccc1Cn1c(=O)sc2ccccc21 returned FMDV antiviral -14%, HCMV antiviral -66*, Lassa entry inh 8%, MARV entry inh -28%[46.1 µM] and HCV inhibitor 10%.
For CCCCc1c(-c2ccccc2OC)ncn1CCc1ccc(Cl)cc1 the results were FMDV antiviral inconclusive and HCMV antiviral -12.
CC(NC(=O)c1ccco1)C(=O)N1CCN(c2cccc(Cl)c2)CC1 (stereo unspecified) was read as FMDV antiviral -13%, HCMV antiviral -27 and HCV inhibitor -4%.
For COc1ccc(CN2CCCC(c3nc(-c4ccncc4)ncc3-c3ccccc3)C2)c(OC)c1OC (stereo unspecified) the results were FMDV antiviral -4%.
Screening O=c1cc(Nc2ccc3c(c2)OCO3)[nH]c(=O)n1-c1ccc(Br)cc1 returned HCMV antiviral -78*, Lassa entry inh -38%, MARV entry inh inconclusive and HCV inhibitor inconclusive.
O=C(c1ccc2c(c1)OCO2)N(Cc1cc2ccc(F)cc2nc1N1CCC(O)CC1)CC1CCCO1 (stereo unspecified) was read as FMDV antiviral -7%.
For Cc1csc2nc(COC(=O)c3cccc(NC(=O)COc4ccc(Cl)cc4)c3)cc(=O)n12 the results were FMDV antiviral -14%, HCMV antiviral 27 and Lassa entry inh inconclusive.
Screening O=C(/C=C/c1ccccc1)c1ccccc1 returned FMDV antiviral inconclusive, HCMV antiviral -17, Lassa entry inh 0%, MARV entry inh -4% and HCV inhibitor 10µM*.
Screening CC1CC(=O)Nc2cc([N+](=O)[O-])ccc2N1 (stereo unspecified) returned FMDV antiviral -6%, HCMV antiviral -30 and HCV inhibitor -4%.
O=C(Cc1ccc(Cl)cc1)Nc1ccc(-c2nnc(-c3ccco3)o2)cc1 was read as FMDV antiviral inconclusive, HCMV antiviral 1, Lassa entry inh inconclusive, MARV entry inh 4% and HCV inhibitor inconclusive.
Clc1nc(NCc2ccco2)nc(N2CCCCC2)n1 was read as FMDV antiviral -15%, HCMV antiviral -36, Lassa entry inh -9%, MARV entry inh 0%[46.1 µM] and HCV inhibitor -19%.
Screening Oc1ccc2ccccc2c1N=Nc1ccccn1 returned FMDV antiviral inconclusive, HCMV antiviral -98*, Lassa entry inh 8.9µM*, MARV entry inh inconclusive and HCV inhibitor 8.9µM*.
Screening CCCCn1c(O)c(C(CC)=NCc2cc(OC)cc(OC)c2)c(=O)[nH]c1=O returned FMDV antiviral inconclusive, HCMV antiviral -8, Lassa entry inh inconclusive, MARV entry inh -2% and HCV inhibitor 13µM*.
`Cc1c([C@@H]2Nc3ccccc3NC3=C2C(=O)CC(C)(C)C3)cnn1C` gave MARV entry inh 2%.
Screening Oc1ccccc1/C=N/Nc1ccccc1 returned FMDV antiviral 34%, HCMV antiviral -8, Lassa entry inh inconclusive, MARV entry inh inconclusive and HCV inhibitor -8%.
Screening CCOC(=O)c1ccc(NC(=O)COc2ccccc2OC)cc1 returned FMDV antiviral -2%, HCMV antiviral -13, Lassa entry inh 0%, MARV entry inh 0% and HCV inhibitor -9%.
Screening COCCN(C(=O)c1cc2c(s1)CCCCC2)c1c(N)n(Cc2ccccc2)c(=O)[nH]c1=O returned FMDV antiviral 6%, HCMV antiviral inconclusive, Lassa entry inh -9%, MARV entry inh inconclusive and HCV inhibitor 10%.
`COc1ccc2c3c(n(C)c2c1)[C@H](CO)N(C(=O)c1cccc(F)c1)CC31CN(C(=O)c2cccc(F)c2)C1` gave HCMV antiviral 26.
For CCCCN1C(=O)/C(=C/C=C2\N(C)c3ccccc3C2(C)C)SC1=S the results were MARV entry inh -1%.
Screening COC(=O)/C=c1\s/c(=C(/C#N)C(=O)N2CCOCC2)n(-c2ccccc2)c1=O returned MARV entry inh -9%.
